Assay results published in PubChem BioAssay (Tox21).
Results filed as inconclusive are left out. Active and inactive are the calls of the source. Unless noted, the call rests on the fitted dose curve; in most records, active means well fitted curve in the direction sought with a large enough effect in the repeat runs; inconclusive means weak or mixed curves; inactive means no such curve, though single readings can be large; an effect the other way counts as inactive or inconclusive.

Experiments:
[1] = qHTS assay to identify small molecule agonists of the peroxisome proliferator-activated receptor delta (PPARd) signaling pathway - cell viability counter screen (AID 743211); further: nearly all actives have a fitted effect of over 55% in size
How it was run: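 PPARd-bla HEK293H cells (3000/well) were pre-incubated 5 h at 37 C, then exposed to compound for 17 h at 37 C. After 2 h with LiveBLAzer substrate, CellTiter-Glo was added to the same wells; luminescence read after 30 min at room temperature.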

[2] = target: Peroxisome proliferator-activated receptor delta (Homo sapiens) (UniProt Q03181); experiment: qHTS assay to identify small molecule agonists of the peroxisome proliferator-activated receptor delta (PPARd) signaling pathway (AID 743212; calls by dose curve;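 further: HEK293H cells with PPARd UAS beta-lactamase reporter GeneBLAzer system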)
Sequence of Peroxisome proliferator-activated receptor delta (Homo sapiens) (Q03181 whole entry, looked up): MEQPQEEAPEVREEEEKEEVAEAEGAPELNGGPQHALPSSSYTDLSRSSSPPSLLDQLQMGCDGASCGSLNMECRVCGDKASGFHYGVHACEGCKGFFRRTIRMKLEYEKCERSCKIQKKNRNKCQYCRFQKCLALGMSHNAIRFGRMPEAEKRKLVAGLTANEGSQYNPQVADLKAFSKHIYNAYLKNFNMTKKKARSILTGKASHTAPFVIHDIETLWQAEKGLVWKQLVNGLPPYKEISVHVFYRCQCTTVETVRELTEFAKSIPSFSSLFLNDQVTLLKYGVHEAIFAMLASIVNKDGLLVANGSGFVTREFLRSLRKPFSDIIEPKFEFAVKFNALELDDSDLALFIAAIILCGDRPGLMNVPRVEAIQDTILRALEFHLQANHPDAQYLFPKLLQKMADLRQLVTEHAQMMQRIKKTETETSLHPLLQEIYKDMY
How it was run: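 Beta-lactamase reporter read by fluorescence (LiveBLAzer B/G FRET, 2 h, room temperature). Test agents, in DMSO, incubated at 37 C with PPARd-bla HEK293H cells.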

[3] = qHTS assay to identify small molecule antagonists of the peroxisome proliferator-activated receptor delta (PPARd) signaling pathway - cell viability counter screen (AID 743213); further: nearly all actives have a fitted effect of over 50% in size
How it was run: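 HEK293H cells with the PPARd UAS-bla reporter, co-treated 17 h at 37 C with compounds and L165041 (300 nM final), were lysed with CellTiter-Glo. Luminescence indicated viable cell content.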

[4] = target: Peroxisome proliferator-activated receptor delta (Homo sapiens) (UniProt Q03181); experiment: qHTS assay to identify small molecule antagonists of the peroxisome proliferator-activated receptor delta (PPARd) signaling pathway (AID 743215; active means well fitted inhibition curve with a large enough effect in the signal ratio in the repeat runs, not every such curve was filed as active; the % refers to the signal ratio;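 further: cells stimulated with agonist L165041 at 300 nM final during compound exposure; series mostly up to about 62 µM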)
How it was run: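 Screen format: qHTS, antagonist mode. HEK293H PPARd-bla cells received compound and 300 nM L165041 (final), 17 h, 37 C. Beta-lactamase detected via FRET substrate fluorescence, 2 h, room temperature.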

[5] = qHTS assay to identify small molecule agonists of the farnesoid-X-receptor (FXR) signaling pathway - cell viability counter screen (AID 743218); further: nearly all actives have a fitted effect of over 45% in size
How it was run: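 Same-well cytotoxicity check on FXR-UAS-bla HEK 293T cells: 5 h attachment, 16 h compound at 37 C, CellTiter-Glo luminescence read at room temperature after 30 min.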

[6] = qHTS assay to identify small molecule antagonists of the farnesoid-X-receptor (FXR) signaling pathway - cell viability counter screen (AID 743221; active means well fitted cell-killing curve with a large enough effect in the repeat runs, not every such curve was filed as active; further: nearly all actives have a fitted effect of over 50% in size)
How it was run: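 GeneBLAzer FXR-UAS-bla HEK 293T cells, compound plus chenodeoxycholic acid (50 uM final), 16 h at 37 C. CellTiter-Glo added to the same wells after the beta-lactamase read; luminescence read after 30 min at room temperature as viability.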

[7] = target: Vitamin D3 receptor (Homo sapiens) (UniProt P11473); experiment: qHTS assay to identify small molecule antagonists of the vitamin D receptor (VDR) signaling pathway (AID 743223; active means well fitted inhibition curve with a large enough effect in the signal ratio in the repeat runs, not every such curve was filed as active; the % refers to the signal ratio)
Sequence of Vitamin D3 receptor (Homo sapiens) (P11473 whole entry, looked up): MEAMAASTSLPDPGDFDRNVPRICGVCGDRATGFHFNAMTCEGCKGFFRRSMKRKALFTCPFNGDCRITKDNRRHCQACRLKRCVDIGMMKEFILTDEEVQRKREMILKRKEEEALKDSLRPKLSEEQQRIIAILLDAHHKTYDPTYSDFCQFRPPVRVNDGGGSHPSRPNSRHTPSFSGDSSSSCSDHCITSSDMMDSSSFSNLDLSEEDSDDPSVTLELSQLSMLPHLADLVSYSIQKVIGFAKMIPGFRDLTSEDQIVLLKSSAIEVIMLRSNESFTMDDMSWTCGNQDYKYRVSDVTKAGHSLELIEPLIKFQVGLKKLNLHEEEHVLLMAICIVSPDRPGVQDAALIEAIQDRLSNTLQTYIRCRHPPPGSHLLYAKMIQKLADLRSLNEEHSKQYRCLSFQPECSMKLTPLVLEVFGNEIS
How it was run: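 VDR-bla cells were treated with compound plus 3 nM final 1alpha,25-dihydroxyvitamin D3 for 16 h at 37C. Beta-lactamase reporter read by B/G FRET substrate fluorescence after 2 h at room temperature. qHTS format.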

[8] = qHTS assay to identify small molecule agonists of the vitamin D receptor (VDR) signaling pathway - cell viability counter screen (AID 743224); further: series mostly up to about 63 µM; nearly all actives have a fitted effect of over 50% in size
How it was run: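 Counter screen for cytotoxicity: VDR-bla cells at 2,000 cells/well, 16 h compound exposure, then CellTiter-Glo luminescence after the beta-lactamase measurement.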

[9] = qHTS assay to identify small molecule antagonists of the vitamin D receptor (VDR) signaling pathway - cell viability counter screen (AID 743225); further: nearly all actives have a fitted effect of over 50% in size
How it was run: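 VDR-UAS-bla HEK 293T cells were plated and incubated 4 h at 37C, then dosed with compound plus 3 nM (final) 1-alpha,25-dihydroxyvitamin D3 for 16 h. After the 2 h beta-lactamase read, viability in the same wells was read as CellTiter-Glo luminescence after 30 min at room temperature.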

[10] = qHTS assay to identify small molecule agonists of the NFkB signaling pathway - cell viability counter screen (AID 1159515; calls by dose curve; further: series mostly up to about 61 µM; nearly all actives have a fitted effect of over 55% in size)
How it was run: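 Counter screen run alongside the NFkB-bla agonist assay: ME-180 reporter cells exposed to compounds for 5 hr, then lysed with CellTiter-Glo in the same wells. Luminescence, read after 30 min, reflects viable cells.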

[11] = qHTS assay to identify small molecule agonists of the endoplasmic reticulum stress response signaling pathway (AID 1159516; active means well fitted activation curve with a large enough effect in the signal ratio in the repeat runs, not every such curve was filed as active; the % refers to the signal ratio)
How it was run: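 For this screen, HeLa cells stably carrying beta-lactamase under the ER stress response element received test compounds, positive controls or DMSO for 5 hr at 37 C; B/G FRET substrate was then added and dual-wavelength emission recorded.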

[12] = qHTS assay to identify small molecule agonists of the endoplasmic reticulum stress response signaling pathway - cell viability counter screen (AID 1159517; calls by dose curve)
How it was run: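 Cytotoxicity of test compounds toward ESRE-bla HeLa cells was assessed after 5 hr exposure. The luminescent CellTiter-Glo signal was measured 30 min after reagent addition.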

[13] = qHTS assay to identify small molecule antagonists of the retinoid-related orphan receptor gamma (ROR-gamma) signaling pathway - cell viability counter screen (AID 1159520); further: nearly all actives have a fitted effect of over 50% in size
How it was run: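 Tet-on ROR gamma CHO cells (1,000/well) were plated 4 hr, given compounds in DMSO for 2 hr at 37 C, then induced with 1 uM final doxycycline for 16 hr. Viability was read as ATP by CellTiter-Glo luminescence after 30 min.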

[14] = target: Nuclear receptor ROR-gamma (Homo sapiens) (UniProt P51449); experiment: qHTS assay to identify small molecule antagonists of the retinoid-related orphan receptor gamma (ROR-gamma) signaling pathway (AID 1159521)
How it was run: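 Tet-on ROR-gamma CHO cells with ROR response element-luciferase reporter; compounds added 2 hr before 1 uM doxycycline induction, then 16 hr at 37 C. Antagonism scored as decreased ONE-Glo luminescence.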

[15] = qHTS assay to identify small molecule agonists of the AP-1 signaling pathway - cell viability counter screen (AID 1159525; calls by dose curve; further: nearly all actives have a fitted effect of over 55% in size)
How it was run: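 Each titration point was normalised to DMSO and tetra n-octyl ammonium bromide controls. The read was Cell Titer Glo luminescence after 30 min at RT, following 5 h compound exposure of ME-180 AP-1-bla cells at 37 °C.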

[16] = qHTS assay to identify small molecule agonists of the AP-1 signaling pathway (AID 1159526; calls by dose curve)
[17] = target: Retinoic acid receptor RXR-alpha (Homo sapiens) (UniProt P19793); experiment: qHTS assay to identify small molecule agonists of the RXR signaling pathway (AID 1159527; calls by dose curve; further: nearly all actives have a fitted effect of over 35% in size)
Sequence of Retinoic acid receptor RXR-alpha (Homo sapiens) (P19793 whole entry, looked up): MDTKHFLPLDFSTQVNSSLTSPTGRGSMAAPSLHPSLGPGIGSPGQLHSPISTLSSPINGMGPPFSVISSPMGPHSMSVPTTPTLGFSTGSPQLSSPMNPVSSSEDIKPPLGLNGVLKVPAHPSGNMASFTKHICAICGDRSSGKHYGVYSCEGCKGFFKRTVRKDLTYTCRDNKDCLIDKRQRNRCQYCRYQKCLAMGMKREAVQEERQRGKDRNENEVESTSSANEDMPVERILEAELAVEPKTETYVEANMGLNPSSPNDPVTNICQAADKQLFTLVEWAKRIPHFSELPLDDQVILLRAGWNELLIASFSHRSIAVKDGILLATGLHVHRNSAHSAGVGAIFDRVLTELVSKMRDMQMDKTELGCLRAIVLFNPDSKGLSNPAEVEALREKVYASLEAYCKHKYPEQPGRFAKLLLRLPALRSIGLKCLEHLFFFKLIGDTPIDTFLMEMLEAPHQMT
How it was run: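 GeneBLAzer RXR-alpha-UAS-bla HEK 293T cells in 2% charcoal-stripped FBS medium were exposed to compounds for 16 hr at 37 C in agonist mode. Beta-lactamase reporter read as 460/530 nm FRET ratio after 2 hr substrate loading.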

[18] = target: Vitamin D3 receptor (Homo sapiens) (UniProt P11473); experiment: qHTS assay to identify small molecule agonists of the vitamin D receptor (VDR) signaling pathway (AID 743222; calls by dose curve)
How it was run: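 Using LiveBLAzer B/G FRET detection, agonism was scored in VDR-bla cells exposed overnight (16 h, 37C) to DMSO-dissolved compounds; substrate incubation was 2 h at room temperature.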

[19] = target: Bile acid receptor (Homo sapiens) (UniProt Q96RI1); experiment: qHTS assay to identify small molecule agonists of the farnesoid-X-receptor (FXR) signaling pathway (AID 743220; active means well fitted activation curve with a large enough effect in the signal ratio in the repeat runs, not every such curve was filed as active; the % refers to the signal ratio)
Sequence of Bile acid receptor (Homo sapiens) (Q96RI1 whole entry, looked up): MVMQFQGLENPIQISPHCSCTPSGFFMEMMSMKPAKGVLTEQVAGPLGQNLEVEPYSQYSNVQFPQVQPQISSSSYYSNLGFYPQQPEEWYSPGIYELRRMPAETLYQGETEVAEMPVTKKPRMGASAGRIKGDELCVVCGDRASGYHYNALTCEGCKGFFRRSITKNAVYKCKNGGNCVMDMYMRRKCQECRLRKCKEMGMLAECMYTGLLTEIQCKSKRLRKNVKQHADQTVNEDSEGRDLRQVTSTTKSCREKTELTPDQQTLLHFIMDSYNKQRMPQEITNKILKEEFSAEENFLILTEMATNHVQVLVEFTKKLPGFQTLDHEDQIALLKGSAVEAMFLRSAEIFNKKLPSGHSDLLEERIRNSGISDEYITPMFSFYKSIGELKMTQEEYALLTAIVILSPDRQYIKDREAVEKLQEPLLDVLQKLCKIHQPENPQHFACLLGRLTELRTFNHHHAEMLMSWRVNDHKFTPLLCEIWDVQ
How it was run: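 FXR-UAS-bla HEK 293T cells carrying a UAS-driven beta-lactamase reporter were plated for 5 h at 37C/5% CO2, then exposed to DMSO-dissolved Tox21 10K compounds for 16 h at 37C. A LiveBLAzer B/G FRET substrate was loaded for 2 h at room temperature before fluorescence reading.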

Measured: Potency

CC[N+]1(C)CCCC(OC(=O)C(O)(c2ccccc2)c2ccccc2)C1 (stereo not drawn)
not listed: [18] | [19]
inactive: all other assays above

COC(=O)C1(O)c2ccccc2-c2ccccc21
not listed: [2] | [7] | [19]
inactive: all other assays above

CCCCC#N
not listed: [2] | [7] | [9] | [18] | [19]
inactive: all other assays above

O=C(O)C(O)C(O)C(=O)O (stereo not drawn)
not listed: [4] | [7] | [18]
inactive: all other assays above

C=CCSSCC=C
not listed: [2] | [19]
inactive: all other assays above

OCC1CO1 (stereo not drawn)
not listed: [2]
inactive: all other assays above

CC1(C)CC(=O)CC(C)(C)N1[O]
not listed: [9]
inactive: all other assays above

CN(C)N
not listed: [2] | [19]
inactive: all other assays above

Nc1cc(Cl)cc(C(=O)O)c1Cl
not listed: [9] | [19]
inactive: all other assays above

CCc1cnc(C2=NC(C)(C(C)C)C(=O)N2)c(C(=O)O)c1 (stereo not drawn)
not listed: [19]
inactive: all other assays above

CC(O)CN1CCN(CC(=O)[O-])CCN(CC(=O)[O-])CCN(CC(=O)[O-])CC1.[Gd+3] (stereo not drawn)
not listed: [9]
inactive: all other assays above

CC(CC(C(N)=O)(c1ccccc1)c1ccccc1)N(C)C (stereo not drawn)
not listed: [19]
inactive: all other assays above

CCCN(CCC)C(=O)Cc1c(-c2ccc(Cl)cc2)nc2ccc(Cl)cn12
not listed: [7] | [9] | [18]
inactive: all other assays above

CCCCOC(=O)CCC(=O)OCCCC
not listed: [4] | [7] | [18] | [19]
inactive: all other assays above

C=CC(=O)NC(C)(C)CC(C)=O
not listed: [19]
inactive: all other assays above

CCCC1CCCCN1 (stereo not drawn)
not listed: [7] | [8] | [18] | [19]
inactive: all other assays above
